From PubChem BioAssay (Tox21)
Records with an inconclusive call do not appear. Activity calls are given as the source filed them. Unless noted, calls come from the whole dose curve; as a rule, active = well fitted curve in the direction sought with a large enough effect in the repeat runs; inconclusive = weak or mixed curves; inactive = no such curve, though single readings can be large; an effect the other way counts as inactive or inconclusive.

What was measured:
[1] = qHTS assay to identify small molecule antagonists of the glucocorticoid receptor (GR) signaling pathway - cell viability counter screen (AID 720693); note: nearly all actives have a fitted effect of over 55% in size
[2] = qHTS assay for identifying genotoxic compounds that show differential cytotoxicity against isogenic chicken DT40 cell lines with known DNA damage response pathways - wild type cell line (AID 743012); note: nearly all actives have a fitted effect of over 60% in size; note: potency is the fitted concentration of half-maximal effect
Method in brief: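 First, wild type DT40 cells were plated at 300 per well and equilibrated about 0.5 h at 37 C/5% CO2. Next, compounds in DMSO were added and exposure lasted 40 h. Finally, CellTiter-Glo was added for 30 min at room temperature and luminescence recorded.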

[3] = qHTS assay for identifying genotoxic compounds that show differential cytotoxicity against isogenic chicken DT40 cell lines with known DNA damage response pathways - Rev3 mutant cell line (AID 743014); note: nearly all actives have a fitted effect of over 55% in size
[4] = qHTS assay for identifying genotoxic compounds that show differential cytotoxicity against isogenic chicken DT40 cell lines with known DNA damage response pathways - Rad54/Ku70 mutant cell line (AID 743015); note: nearly all actives have a fitted effect of over 60% in size; note: potency is the fitted concentration of half-maximal effect
[5] = qHTS assay to identify small molecule antagonists of the thyroid receptor (TR) signaling pathway (AID 743065); note: nearly all actives have a fitted effect of over 55% in size; note: potency is the fitted concentration of half-maximal effect
Method in brief: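 Antagonism measured as loss of luciferase signal in GH3 cells stably carrying a TRE-luciferase reporter, co-treated with compound and T3 (1 nM final) for 23.5 h at 37 C. Viability was read in the same well by CellTiter-Fluor.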

[6] = test system: thyroid hormone receptor (rat, GH3 cells); test: qHTS assay to identify small molecule agonists of the thyroid receptor (TR) signaling pathway (AID 743066; calls by dose curve)
[7] = qHTS assay to identify small molecule antagonists of the estrogen receptor alpha (ER-alpha) signaling pathway - cell viability counter screen (AID 743074; calls by dose curve;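 note: HEK293 cells carrying ER-alpha-UAS-bla reporter stimulated with 17beta-estradiol; nearly all actives have a fitted effect of over 45% in size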)
[8] = qHTS assay to identify small molecule antagonists of the estrogen receptor alpha (ER-alpha) signaling pathway using the BG1 cell line - cell viability counter screen (AID 743081);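 note: compound given together with 17beta-estradiol as the ER stimulus; series mostly up to about 70 µM; nearly all actives have a fitted effect of over 45% in size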
Aromatase (Homo sapiens) = Aromatase (Homo sapiens) (UniProt P11511); test: qHTS assay to identify aromatase inhibitors (AID 743083); note: series mostly up to about 70 µM; nearly all actives have a fitted effect of over 55% in size
Aromatase (Homo sapiens), sequence (P11511 whole entry, looked up): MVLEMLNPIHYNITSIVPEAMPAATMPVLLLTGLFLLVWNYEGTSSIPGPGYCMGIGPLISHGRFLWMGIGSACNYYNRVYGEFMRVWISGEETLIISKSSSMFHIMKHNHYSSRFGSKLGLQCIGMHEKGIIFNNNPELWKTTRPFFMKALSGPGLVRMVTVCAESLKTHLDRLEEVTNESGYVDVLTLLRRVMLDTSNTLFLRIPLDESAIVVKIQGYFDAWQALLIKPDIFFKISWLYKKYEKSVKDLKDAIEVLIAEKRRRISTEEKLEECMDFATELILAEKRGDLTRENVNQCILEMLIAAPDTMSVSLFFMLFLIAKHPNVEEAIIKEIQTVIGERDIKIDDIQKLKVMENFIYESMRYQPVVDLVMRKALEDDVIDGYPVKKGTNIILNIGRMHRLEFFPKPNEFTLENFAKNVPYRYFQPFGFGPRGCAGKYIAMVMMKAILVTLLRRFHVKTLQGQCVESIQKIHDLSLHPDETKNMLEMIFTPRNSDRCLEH

[9] = qHTS assay to identify aromatase inhibitors - cell viability counter screen (AID 743084)
[10] = molecular target: Estrogen receptor (Homo sapiens) (UniProt P03372); test: qHTS assay to identify small molecule antagonists of the estrogen receptor alpha (ER-alpha) signaling pathway (AID 743069; active = well fitted curve in the direction sought with a large enough effect in the signal ratio in the repeat runs, not every such curve was filed as active; the % refers to the signal ratio)
Estrogen receptor (Homo sapiens), sequence (P03372 whole entry, looked up): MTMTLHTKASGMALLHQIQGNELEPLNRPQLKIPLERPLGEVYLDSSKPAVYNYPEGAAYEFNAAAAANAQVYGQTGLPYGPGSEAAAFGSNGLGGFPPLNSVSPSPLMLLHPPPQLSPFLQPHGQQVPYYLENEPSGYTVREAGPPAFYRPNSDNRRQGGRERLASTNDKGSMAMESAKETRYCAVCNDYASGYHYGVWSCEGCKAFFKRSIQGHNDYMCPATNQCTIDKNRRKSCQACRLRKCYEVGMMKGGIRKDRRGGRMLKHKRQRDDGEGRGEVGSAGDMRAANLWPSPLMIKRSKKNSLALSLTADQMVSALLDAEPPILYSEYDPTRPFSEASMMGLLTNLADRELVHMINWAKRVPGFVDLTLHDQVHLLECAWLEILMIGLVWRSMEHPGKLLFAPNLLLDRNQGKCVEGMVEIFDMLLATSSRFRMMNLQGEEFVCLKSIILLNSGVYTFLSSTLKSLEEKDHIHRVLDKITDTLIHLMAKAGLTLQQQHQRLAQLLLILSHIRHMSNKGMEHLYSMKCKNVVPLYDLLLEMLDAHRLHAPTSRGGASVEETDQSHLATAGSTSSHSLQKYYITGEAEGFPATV
Method in brief: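 Compound effects are measured against 17beta-estradiol stimulation in HEK293 cells with a UAS-controlled beta-lactamase reporter for ER-alpha. Exposure lasts 18 hr at 37C; LiveBLAzer B/G FRET substrate follows for 2 hr at room temperature.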

[11] = molecular target: Estrogen receptor (Homo sapiens) (UniProt P03372); test: qHTS assay to identify small molecule agonists of the estrogen receptor alpha (ER-alpha) signaling pathway (AID 743075; calls by dose curve)
[12] = molecular target: Estrogen receptor (Homo sapiens) (UniProt P03372); test: qHTS assay to identify small molecule agonists of the estrogen receptor alpha (ER-alpha) signaling pathway using the BG1 cell line (AID 743079); note: nearly all actives have a fitted effect of over 20% in size; note: potency is the fitted concentration of half-maximal effect
[13] = qHTS assay to identify small molecule antagonists of the estrogen receptor alpha (ER-alpha) signaling pathway using the BG1 cell line (AID 743080; calls by dose curve;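 note: BG1 cells stimulated with 17beta-estradiol alongside compound; series mostly up to about 70 µM; nearly all actives have a fitted effect of over 25% in size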)
Method in brief: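 BG1Luc4E2, endogenous ER-alpha, 4xERE-luc; 5 d charcoal-stripped FBS, phenol red free; 24 h plating; cpd + 17beta-estradiol 21.5 h, 37 C/5% CO2; CellTiter-Fluor viability 30 min, then ONE-Glo luciferase 30 min RT.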

[14] = qHTS assay to identify small molecule antagonists of the androgen receptor (AR) signaling pathway using the MDA cell line - cell viability counter screen (AID 743041; note: nearly all actives have a fitted effect of over 45% in size)
Method in brief: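 R1881-driven MDA-kb2 AR-luc cells, 3,000/well, were dosed with library compounds for 16 h; cell health came from CellTiter-Fluor fluorescence in the reporter wells.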

[15] = qHTS assay to identify small molecule antagonists of the thyroid receptor (TR) signaling pathway - cell viability counter screen (AID 743064); note: nearly all actives have a fitted effect of over 50% in size
Method in brief: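 Fluorescence from CellTiter-Fluor, added after 23.5 h exposure at 37 °C, reported viability of GH3.TRE-Luc cells co-treated with compound and 1 nM T3. Measured in the same wells as the luciferase TR readout.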

[16] = qHTS assay to identify small molecule antagonists of the androgen receptor (AR) signaling pathway - cell viability counter screen (AID 743033; note: nearly all actives have a fitted effect of over 45% in size)
[17] = molecular target: Androgen receptor (Homo sapiens) (UniProt P10275); test: qHTS assay to identify small molecule antagonists of the androgen receptor (AR) signaling pathway (AID 743035; active = well fitted inhibition curve with a large enough effect in the signal ratio in the repeat runs, not every such curve was filed as active; the % refers to the signal ratio)
Androgen receptor (Homo sapiens), sequence (P10275 whole entry, looked up): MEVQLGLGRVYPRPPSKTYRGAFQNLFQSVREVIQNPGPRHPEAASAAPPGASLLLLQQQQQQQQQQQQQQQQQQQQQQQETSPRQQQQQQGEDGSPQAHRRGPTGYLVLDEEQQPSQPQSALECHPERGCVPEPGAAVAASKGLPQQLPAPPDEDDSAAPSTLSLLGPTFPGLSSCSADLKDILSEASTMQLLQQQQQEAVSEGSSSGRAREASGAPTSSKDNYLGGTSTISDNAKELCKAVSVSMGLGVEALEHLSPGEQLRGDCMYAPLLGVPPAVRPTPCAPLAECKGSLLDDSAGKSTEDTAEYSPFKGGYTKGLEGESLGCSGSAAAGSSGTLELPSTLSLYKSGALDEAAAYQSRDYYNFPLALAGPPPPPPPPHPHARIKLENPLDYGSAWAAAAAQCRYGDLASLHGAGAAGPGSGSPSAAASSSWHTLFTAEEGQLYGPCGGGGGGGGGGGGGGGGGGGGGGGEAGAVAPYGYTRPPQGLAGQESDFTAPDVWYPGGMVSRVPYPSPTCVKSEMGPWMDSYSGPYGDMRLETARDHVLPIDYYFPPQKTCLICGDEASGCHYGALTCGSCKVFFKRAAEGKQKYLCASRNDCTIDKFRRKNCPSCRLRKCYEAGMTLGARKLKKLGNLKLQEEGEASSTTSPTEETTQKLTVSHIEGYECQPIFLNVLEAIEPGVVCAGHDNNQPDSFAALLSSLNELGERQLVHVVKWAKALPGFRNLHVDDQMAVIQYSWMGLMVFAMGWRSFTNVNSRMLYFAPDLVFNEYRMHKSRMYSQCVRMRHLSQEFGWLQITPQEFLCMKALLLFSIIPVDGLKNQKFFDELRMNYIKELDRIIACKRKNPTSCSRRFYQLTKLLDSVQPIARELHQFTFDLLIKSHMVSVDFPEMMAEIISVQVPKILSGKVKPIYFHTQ
Method in brief: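 Beta-lactamase FRET read (2 h RT incubation with LiveBLAzer B/G) following 16 h of compound plus R1881 treatment of AR-UAS-bla HEK293 cells, which had been pre-incubated 4 h at 37C.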

[18] = molecular target: Androgen receptor (Homo sapiens) (UniProt P10275); test: qHTS assay to identify small molecule agonists of the androgen receptor (AR) signaling pathway (AID 743036; active = well fitted activation curve with a large enough effect in the signal ratio in the repeat runs, with a control signal flat, not every such curve was filed as active; the % refers to the signal ratio)
Method in brief: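 Fluorescence from a beta-lactamase FRET substrate served as read-out in AR-UAS-bla GripTite HEK293 cells. Cells were treated with DMSO-dissolved compounds for 16 h at 37C, then with LiveBLAzer B/G substrate for 2 h at room temperature.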

[19] = molecular target: Androgen receptor (Homo sapiens) (UniProt P10275); test: qHTS assay to identify small molecule agonists of the androgen receptor (AR) signaling pathway using the MDA cell line (AID 743040; note: nearly all actives have a fitted effect of over 20% in size)
Method in brief: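 After a 5 h incubation at 37C and 0% CO2, MDA-kb2 reporter cells were dosed with compounds in DMSO and kept 16 h under the same conditions. Luciferase activity was then read as luminescence with ONE-Glo.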

Measured: Potency

COc1cc(NS(=O)(=O)c2ccc(N)cc2)ncn1
inactive: [1] | [2] | [3] | [4] | [5] | [6] | [7] | [8] | Aromatase (Homo sapiens) | [9]

Cc1ccc(O)c([N+](=O)[O-])c1
inactive: [1] | [2] | [3] | [4] | [5] | [6] | [10] | [7] | [11] | [12] | [13] | [8] | Aromatase (Homo sapiens) | [9]

C[n+]1ccccc1/C=N/O
inactive: [1] | [2] | [4] | [14] | [15] | [5] | [6] | [10] | [7] | [11] | [12] | [13] | [8] | Aromatase (Homo sapiens) | [9]

CC1=C(O)C(=O)CO1
inactive: [1] | [3] | [4] | [16] | [14] | [5] | [6] | [10] | [7] | [11] | [12] | [13] | [8] | Aromatase (Homo sapiens) | [9]

BrCCOc1ccccc1
inactive: [1] | [2] | [4] | [16] | [14] | [15] | [10] | [7] | [11] | [12] | [13] | [8] | Aromatase (Homo sapiens) | [9]

Cc1ccc(OC(=O)CC(C)C)cc1
inactive: [1] | [2] | [3] | [16] | [14] | [5] | [6] | [10] | [7] | [11] | [12] | [13] | [8] | Aromatase (Homo sapiens) | [9]

O=C(O)CCC(=O)Nc1ccc(S(=O)(=O)Nc2nccs2)cc1
inactive: [1] | [2] | [4] | [16] | [14] | [15] | [5] | [6] | [7] | [8] | Aromatase (Homo sapiens) | [9]

CCCCCCCCCCCCCCCC/C=C/C1CC(=O)OC1=O (configuration not stated)
inactive: [1] | [2] | [3] | [16] | [14] | [6] | [7] | [8] | Aromatase (Homo sapiens) | [9]
active: [5] 29.7 µM

CCCCCC(=O)CC
inactive: [1] | [2] | [4] | [16] | [14] | [5] | [6] | [7] | [8] | Aromatase (Homo sapiens) | [9]

O=C1Nc2ccccc2C1=O
inactive: [1] | [3] | [4] | [16] | [14] | [5] | [6] | [7] | [8] | Aromatase (Homo sapiens) | [9]

O=S(=O)(O)CC(O)CCl (configuration not stated)
inactive: [1] | [3] | [4] | [16] | [14] | [5] | [6] | [10] | [7] | [11] | [12] | [13] | [8] | Aromatase (Homo sapiens) | [9]

C/C(=N\O)c1ccc(OCC(=O)N2CCCCC2)cc1
inactive: [1] | [3] | [4] | [16] | [17] | [18] | [19] | [14] | [5] | [6] | [10] | [11] | [8] | Aromatase (Homo sapiens) | [9]
active: [12] 4.22 µM

CCOc1ccccc1OCCN[C@H](C)Cc1ccc(OC)c(S(N)(=O)=O)c1
inactive: [1] | [2] | [4] | [16] | [14] | [15] | [5] | [6] | [7] | [8] | Aromatase (Homo sapiens) | [9]

CC(CN1CC(=O)NC(=O)C1)N1CC(=O)NC(=O)C1 (configuration not stated)
active: [2] 4.22 µM | [4] 0.596 µM
inactive: [1] | [16] | [18] | [14] | [15] | [5] | [6] | [10] | [7] | [11] | [12] | [8] | Aromatase (Homo sapiens)

C[C@@H]1CC[C@@]2(OC1)O[C@H]1C[C@H]3[C@@H]4CC[C@H]5C[C@@H](O)CC[C@]5(C)[C@H]4CC(=O)[C@]3(C)[C@H]1[C@@H]2C
inactive: [1] | [2] | [3] | [4] | [15] | [5] | [6] | [10] | [7] | [11] | [12] | [13] | [8] | Aromatase (Homo sapiens) | [9]

CCCC(=O)OC
inactive: [1] | [3] | [4] | [16] | [14] | [15] | [5] | [6] | [10] | [7] | [11] | [12] | [13] | [8] | Aromatase (Homo sapiens) | [9]
